Screening data (PubChem BioAssay)
Compounds with a hit are over-represented: about 3% of the library has one in this group of screens.
Wnt act: Wnt/beta-catenin pathway activation; Wnt/beta-catenin reporter cell assay, activator, plate reader; activation, % at 9.35 µM; 300,000 compounds, 1.2% hits; AID 743398; in the data active = activation above about 30%, passing the limit was not always enough;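 note: 0% = neutral control wells and 100% = positive control wells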
MITF TRPM1 HTS: increases MITF-driven TRPM1 promoter luciferase signal; SK-MEL-5 TRPM1-promoter luciferase, 24 h; % of positive control, neutral wells = 0; activation, % at 12.5 µM; 300,000 compounds, 0.75% hits;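 active = mean activation of at least 80% with every replicate also reaching 80%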;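 note: 0% = neutral control wells and 100% = parthenolide positive control wells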
esBAF inh: SWI/SNF esBAF complex inhibition | mouse ES cells, Bmi1-luciferase knock-in reporter, 24 h; 100% = twice the neutral-well signal | reporter increase, % at 12.5 µM | 350,000 compounds, 2% hits | AID 602393; in the data active = activation above about 40%;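 note: 0% = median of the plate's neutral control wells and 100% = double that signal; a rise in the Bmi1 reporter signal indicates esBAF inhibition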
Statin myotox sup: suppressors of simvastatin-induced myotoxicity in C2C12 myotubes. AID 602340. rescue of ATP level, % at 7.49 µM. 330,000 compounds, 0.78% hits. ATP luminescence, 48 h; scaled: DMSO 0, geranylgeraniol control 100;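 active = mean ATP rescue above about 67%, or every replicate alone reaching that limit, limit read from the data, passing the limit was not always enough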;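 note: myotubes were challenged with 10 µM simvastatin during compound exposure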
* = called active by the depositor; ? = inconclusive; · = no result shown.

SMILES	Wnt act	MITF TRPM1 HTS	esBAF inh	Statin myotox sup
COc1ccc(NC(=O)c2cc3ccccc3o2)cc1OC	8.0	35.2	?	8.1
CCCCC(=O)N1CCCC(c2nc3c(nnn3Cc3cc(C)ccc3C)c(=O)[nH]2)C1 (stereo unspecified)	·	-10.1	7.7	5.7
CC1CCCC(C)N1C(=O)c1cc(-c2ccc(Cl)c(Cl)c2)on1 (stereo unspecified)	·	97.1*	79.7*	-0.7
CNC[C@H]1Oc2ccc(NC(=O)Nc3ccc(C(F)(F)F)cc3)cc2CC(=O)N([C@@H](C)CO)C[C@H]1C	·	·	-3.5	-28.2
Cc1ccnc(NC(=O)c2cccc(S(=O)(=O)N3CCOCC3)c2)c1	22.5	1.7	50.2*	-7.3
CCC(=O)Nc1ccc2oc(-c3cccnc3)nc2c1	-2.4	?	·	·
CC(C)COCC(O)CCC(=O)NNC(=S)Nc1ccccc1 (stereo unspecified)	-2.1	11.1	·	·
C[C@H](CO)N1C[C@H](C)[C@@H](CN(C)S(=O)(=O)c2ccccc2)Oc2ccc(NS(=O)(=O)c3ccc(Cl)cc3)cc2C1=O	·	·	-1.9	-29.9
CCSc1nc2ccc(OC)cc2cc1C#N	·	76.6	20.9	8.5
Cc1noc(C)c1NC(=O)Nc1ccc2c(c1)C(=O)N([C@@H](C)CO)C[C@@H](C)[C@H](CN(C)C(=O)Nc1ccccc1)O2	·	·	1.0	·
CCCc1ccc(OCc2nc(-c3ccc(NC(=O)c4ccco4)cc3)no2)cc1	·	69.0	62.1*	-14.5
C[C@H](CO)N1C[C@H](C)[C@H](CN(C)C(=O)Nc2ccc3c(c2)OCO3)OCCCC[C@H](C)Oc2ccc(NS(=O)(=O)c3ccc(F)cc3)cc2C1=O	·	·	13.1	80.6*
CNC[C@@H]1Oc2ccc(NC(=O)Nc3cccc4ccccc34)cc2C(=O)N([C@H](C)CO)C[C@@H]1C	·	·	-10.0	14.3
CCN1[C@@H]2c3ccc(C4=CCCC4)c(=O)n3C[C@@H]2[C@@H](CO)[C@@H]1C(=O)N(C)C	·	·	12.4	15.2
CC(C)c1cn(CC[C@H]2CC[C@@H](NS(=O)(=O)c3ccccc3)[C@H](CO)O2)nn1	·	·	4.2	0.8
C[C@@H](O)C#Cc1cnc2c(c1)C(=O)N([C@@H](C)CO)C[C@H](C)[C@H](CN(C)C(=O)c1ccncc1)O2	·	·	-3.1	15.0
Cc1noc(C)c1NC(=O)Nc1ccc2c(c1)C(=O)N([C@@H](C)CO)C[C@@H](C)[C@H](CN(C)S(=O)(=O)c1c(C)noc1C)OCCCC[C@@H](C)O2	·	·	-0.5	76.7*
CCOC(=O)c1[nH]c2ccccc2c1NC(=O)Nc1ccc(OC)cc1	·	-12.3	-5.7	119.3*
CC1CCC(NC(=O)c2ccc(NS(=O)(=O)c3ccc4[nH]c(=O)[nH]c4c3)cc2)CC1 (stereo unspecified)	22.7	98.0*	·	·
Cc1cccc(-n2ncc3c(Nc4ccc(F)cc4)ncnc32)c1	10.5	70.5	71.1*	-3.4
COCc1nc(-c2ccc(-c3ccc(C)cc3)nc2OC)no1	38.8*	·	42.7*	-8.8
CCOc1ccc(NC(=O)c2csc3c2CCCC3)cc1	45.9*	·	77.5*	-50.3
O=C(COc1ccccc1)Nc1ccc(Cl)cn1	7.0	41.2	21.0	0.6
C[C@@H]1CN([C@@H](C)CO)C(=O)c2cccc(NC(=O)C3CCOCC3)c2O[C@H]1CN(C)C(=O)Nc1ccc2c(c1)OCO2	·	·	-1.0	-4.1
O=C(NCC[C@H]1CC[C@@H](NC(=O)C2CC2)[C@H](CO)O1)c1cnccn1	·	·	1.2	-1.0
SMILES	Wnt act	MITF TRPM1 HTS	esBAF inh	Statin myotox sup
Cc1ccc2oc(C(=O)Nc3nonc3C)c(C)c2c1	12.4	74.5	36.3	1.2
COC(=O)c1ccc(-c2ccc(/C=N/N3C(=O)C4C5C=CC(CC5)C4C3=O)o2)cc1 (stereo unspecified)	28.0	49.2	60.1*	1.6
CC(=O)c1ccc(NCC2COc3ccccc3O2)c([N+](=O)[O-])c1 (stereo unspecified)	76.0*	64.4	72.3*	3.9
O=C(CNS(=O)(=O)c1cccc(Cl)c1)Nc1ccc(-c2nc3ccccc3s2)cc1	?	50.8	·	·
Cc1ccc(S(=O)(=O)N(C)C[C@@H]2Oc3c(NC(=O)Nc4ccccc4)cccc3C(=O)N([C@H](C)CO)C[C@@H]2C)cc1	·	·	21.9	-71.3
C[C@H](CO)N1C[C@H](C)[C@@H](CN(C)S(=O)(=O)c2ccc(Cl)cc2)OCc2cn(nn2)CCCC1=O	·	·	0.0	-5.9
C=CCOn1c(=O)c(-c2cc3ccccc3o2)[n+]([O-])c2ccccc21	·	39.1	54.4*	-24.8
CNC[C@@H]1OCCCC[C@H](C)Oc2ccc(NS(=O)(=O)c3ccc(C)cc3)cc2C(=O)N([C@H](C)CO)C[C@@H]1C	·	·	-3.4	7.5
CCCNC(=O)[C@H]1[C@H](CO)[C@H]2Cn3c(ccc(/C=C/c4ccccc4)c3=O)[C@@H]1N2C(=O)c1cccnc1	·	·	-3.0	-15.6
CC(=O)c1sc(Nc2ccccc2)nc1C	0.6	·	35.6	4.1
COc1ccc(NC(=O)Nc2ccc3c(c2)C(=O)N([C@H](C)CO)C[C@H](C)[C@@H](CN(C)S(C)(=O)=O)OCCCC[C@H](C)O3)cc1	·	·	2.6	·
COc1ccc(-c2cc3nc[nH]c(=O)c3s2)cc1	33.6*	26.7	7.2	-5.6
CCN1CCN(C(=O)c2ccc(CS(=O)(=O)Cc3ccccc3F)o2)CC1	-1.3	-2.0	2.1	95.4*
Cc1ccc(-c2nc(-c3ccncc3)no2)cc1C	38.8*	·	-14.0	3.5
Cc1cccc(NC(=O)CC2SC(=O)N(c3ccccc3)C2=O)c1 (stereo unspecified)	·	-0.4	15.4	6.9
CCCCCCOC(=O)c1ccc(OC(=O)c2cccnc2)cc1	·	64.3	51.7*	23.9
Cc1ccc(C(=O)Nc2nc3ccc(S(C)(=O)=O)cc3s2)s1	·	29.6	24.2	-8.9
COc1ccc(-c2cc(C(=O)N3CCCC3)no2)cc1OC	19.6	35.8	66.9*	24.2
C[C@@H]1CN([C@H](C)CO)C(=O)c2cccc(NS(=O)(=O)c3ccc(F)cc3)c2O[C@@H]1CN(C)C(=O)Nc1ccccc1	·	·	-3.4	5.8
CCn1nc(C(=O)N2CCN(Cc3nc4ccccc4s3)CC2)c2ccccc2c1=O	-2.3	34.6	53.2*	-14.7
N#C/C(=C\c1ccc(OC(=O)c2cccs2)cc1)c1nc2ccccc2[nH]1	35.1*	58.3	·	·
Cc1ccc(/C=N/Nc2nc3ccccc3s2)o1	35.2*	21.0	·	·
CCOc1ccccc1Nc1nc(-c2sc(NC(=O)c3cccc(Cl)c3)nc2C)cs1	-0.3	16.0	64.4*	-18.7
O=c1c2ccccc2nc2sc(Nc3cccc(Cl)c3)nn12	21.8	36.7	46.1*	-40.5
Cc1noc(C)c1NC(=O)Nc1ccc2c(c1)CC(=O)N([C@H](C)CO)C[C@@H](C)[C@@H](CN(C)Cc1ccc(Cl)c(Cl)c1)O2	·	·	1.2	?
SMILES	Wnt act	MITF TRPM1 HTS	esBAF inh	Statin myotox sup
COc1ccc(C=C(C#N)c2ccc(OC)cc2)cc1	13.1	42.9	55.4*	10.1
CCCC(=O)Nc1cc(-c2nn(C)c(=O)c3ccccc23)ccc1N1CCOCC1	13.9	-13.0	0.3	-6.7
COC(=O)c1ccc(NC(=O)C2C3C=CC(C3)C2C(=O)O)cc1 (stereo unspecified)	-1.2	-6.6	3.9	1.0
C=CCn1c(C)cc(C(=O)CSc2nc3ccccc3c(=O)[nH]2)c1C	44.1*	16.4	12.2	-23.4
O=[N+]([O-])c1ccc(-c2cn(-c3ccccc3)c(=S)[nH]2)cc1	48.7*	13.9	·	·
Cc1c(C(=O)Nc2ccc(Cl)cn2)oc2ccccc12	27.6	22.8	45.3*	85.6*
C[C@@H]1CN([C@H](C)CO)S(=O)(=O)c2ccc(C3=CCCCC3)cc2O[C@@H]1CN(C)C(=O)c1ccncc1	·	·	1.5	-19.7
